An excerpt weighted towards active compounds, which were near 4.7% of everything screened.
TRHR ag: TRH receptor (human) agonism | TRHR cells, calcium flux fluo-8, FDSS agonist mode | activation, % at 2 µM | 360,000 compounds, 0.18% hits
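Steps: seed TRHR cells overnight; add fluo-8 no-wash Ca dye, RT 30 min–1.5 h; record 10 s baseline; pin-transfer compounds; monitor fluorescence 1 cycle/s for the agonist window. Calcium increases flag candidate agonists.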
D1 ag: human D1 receptor agonism. activation, % at 2 µM. HEK293 T-REx D1 cells, calcium flux, agonist mode. 360,000 compounds, 1% hits. AID 504660
Target sequence (P21728 whole entry, looked up): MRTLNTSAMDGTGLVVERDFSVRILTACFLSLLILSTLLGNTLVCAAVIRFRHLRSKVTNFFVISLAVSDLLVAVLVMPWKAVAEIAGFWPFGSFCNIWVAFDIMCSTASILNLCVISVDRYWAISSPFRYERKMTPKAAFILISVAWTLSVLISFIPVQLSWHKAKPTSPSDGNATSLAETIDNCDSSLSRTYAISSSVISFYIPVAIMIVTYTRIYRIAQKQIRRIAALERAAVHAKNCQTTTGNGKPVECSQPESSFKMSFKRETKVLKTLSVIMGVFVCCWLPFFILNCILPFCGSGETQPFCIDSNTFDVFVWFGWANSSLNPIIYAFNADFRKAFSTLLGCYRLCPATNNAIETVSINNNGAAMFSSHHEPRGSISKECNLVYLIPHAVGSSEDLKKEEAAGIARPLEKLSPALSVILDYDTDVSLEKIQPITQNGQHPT
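Inducible HEK293 T-REx D1 cells, force-coupled to calcium signalling, were plated at 4000 cells/well with tetracycline and held overnight at 30 C. After no-wash calcium dye loading, compound-evoked calcium rise over 180 s flagged agonists.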
D1 antagonist: antagonists of human D1 dopamine receptor; HEK293 TREx D1 cells, calcium flux, dopamine EC80; active compounds read low; activity change, negative = inhibition, % at 10 µM; 360,000 compounds, 3.2% hits; AID 504652; in the data active means activity change below about -30%
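Allosteric or orthosteric antagonism assessed as attenuation of the calcium response to EC80 dopamine, added 180 s after compound, in induced HEK293 Trex D1 cells loaded with no-wash calcium dye.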
D1 PAM: human D1 dopamine receptor positive modulation; HEK293 TREx D1 cells, calcium flux, dopamine EC20 potentiation; potentiation, % at 10 µM; 360,000 compounds, 0.036% hits; in the data active means potentiation above about 30%
TRHR PAM: allosterically enhances the human TRH receptor | P34981 | TRHR cells, fluo-8 calcium fluorescence, EC20 TRH enhancement | enhancement, % at 2 µM | 360,000 compounds, 0.66% hits; in the data active means enhancement above about 30%
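Enhancer read-out: after compound pinning and an initial kinetic agonist-mode read, an EC20 of TRH (10 nM final) was injected and fluo-8 calcium signal (Ex 480/Em 530) followed at 1 s/cycle for 100 cycles in TRHR-expressing cells.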
Numbers stand for hits; i = inactive; nt = not tested or not shown. Unless noted, no stated cut-off is given here; in the data, active means activation above about 30%; inactive means the rest.

SMILES	TRHR ag	D1 ag	D1 antagonist	D1 PAM	TRHR PAM
O=C(Cn1c(=O)n(Cc2ccco2)c(=O)c2ccccc21)Nc1ccc(Cl)cc1Cl	i	i	i	i	i
Cc1cccc(Cn2c(SCc3ccc(C(=O)NCc4ccccc4F)cc3)nc3ccncc32)c1	i	i	i	i	i
CCCCn1c(N)c(N(CCOC)C(=O)c2ccc(C)c(S(=O)(=O)N3CCCCC3)c2)c(=O)[nH]c1=O	i	i	-38	i	i
CC(C)(C)c1cc(CCC(=O)NCc2ccncc2)cc(C(C)(C)C)c1O	i	i	i	i	i
N#Cc1nc(-c2ccc(OCc3ccccc3)cc2)oc1NCc1ccco1	i	i	i	i	i
CCNC1=C(Cl)C(=O)c2ccccc2C1=O	i	i	-36	i	i
Cc1[nH]c2ccccc2c1/C=C/c1nc2ccccc2c(=O)n1-c1cccc([N+](=O)[O-])c1	i	i	-37	i	i
CC(=O)Nc1ccc(S(=O)(=O)N2CCc3ccccc3C2)cc1	i	i	-34	i	i
CCCC(=O)Nc1cccc(Oc2ccc3c(c2)C(=O)NC3=O)c1	i	i	i	i	35
O=c1[nH]c(SCc2ccccc2)nc2c1CCCC2	i	i	-40.8	i	i
Cc1cc2c(c(=O)o1)C1O[C@](CCCCN3C(=O)c4ccccc4C3=O)(Cc3cc(C#N)ccc31)O2	i	i	i	i	i
NC(=O)c1nsc(C(=O)N(c2cccc(F)c2)C(C(=O)NCC2CCCO2)c2c[nH]c3ccccc23)c1N (centres undefined)	i	i	i	i	i
CCc1ccc(-n2c(=O)c3cccnc3n2CC(=O)NCc2ccc(F)cc2)cc1	i	i	-36	i	i
CCN1/C(=C/C=C/c2oc3ccc4ccccc4c3[n+]2CC)Oc2ccc3ccccc3c21	31	93	i	i	i
COc1ccc(NC(=O)CN(c2ccc(OC)c(Cl)c2)S(=O)(=O)c2ccccc2)cc1	i	i	i	i	i
Cc1ccc(OCCNC(=O)C2CCCCC2)cc1	i	i	i	i	i
CC1CCCCN1S(=O)(=O)c1ccc(C(=O)N(CCCN(C)C)c2nc3ccc(Br)cc3s2)cc1 (centres undefined)	i	i	-31.6	i	i
COC(=O)c1c(C(=O)OC)c(C)n(Cc2ccco2)c1C	i	i	-68	i	i
COc1ccc(Nc2cc(C)nc(NCc3ccccc3)n2)cc1	i	i	i	i	i
O=C(CC1CCCCC1)OCn1nnc2ccccc2c1=O	i	i	i	i	i
CCOC(=O)C(=O)Nc1ccc(Oc2ccccc2)cc1	i	i	-33	i	i
CC(=O)c1ccc(S(=O)(=O)Nc2cccc(-c3ccc4nncn4n3)c2)cc1	i	i	-37	i	i
Cc1ccc2oc(=O)n(CCCOc3ccc(Cl)cc3)c2c1	i	i	i	i	i
COc1cc(/C=N/N2C(=O)CSC2=S)ccc1O	i	i	i	i	i
Cc1c(Cl)cccc1NC(=O)CSc1sc2c(O)cc(=O)[nH]c2c1C#N	i	i	i	i	i
SMILES	TRHR ag	D1 ag	D1 antagonist	D1 PAM	TRHR PAM
COc1ccccc1OCCNC(=O)c1ccc2c(c1)CCC2	i	i	i	i	i
Cn1c(/C(C#N)=C/C2CC=CCC2)nc2ccccc21 (centres undefined)	i	i	i	i	i
O=C(CSc1nc2c([nH]c3ccccc32)c(=O)n1-c1cccc(Cl)c1)NCc1ccccc1	i	i	i	i	i
COC(=O)c1ccccc1NC(=O)C1CCCC1	i	i	i	i	i
S=C(NC1CCCC1)N1CCN(c2ccc(Cl)cc2)CC1	i	i	-46.2	i	i
CC(C)c1ccc(OCc2ccc(C(=O)N3CCCC3)o2)cc1	i	70	-34	nt	i
OCC1(CCc2ccccc2)CCN(Cc2cc(F)ccc2-n2cccn2)CC1	i	i	-32	i	i
CCOc1ccc(NS(=O)(=O)c2ccc(NC(=S)NC(=O)C(C)C)cc2)cc1	i	32	i	i	i
CCCCCCCCCCCC(=O)NC(C(=O)O)C(O)c1ccccc1 (centres undefined)	i	374.3	i	i	i
Cc1ccc2nc(SCC(=O)NCC3CCCO3)c(C#N)cc2c1 (centres undefined)	i	i	-32	i	i
Cn1ccsc1=NC(=O)c1ccccc1OC(F)F	i	i	-36.1	i	i
COC(=O)c1ccccc1Oc1ccc(NC(=O)c2ccco2)cc1	i	i	-37.2	i	i
CCOC(=O)C1CCN(C(=O)Cn2nc(CC)n3c(cc4sccc43)c2=O)CC1	i	i	i	i	30.1
O=C(Nc1ccccc1)c1ccccc1NC(=O)[C@H]1CCCC[C@H]1C(=O)O	i	i	i	i	i
COCCN(Cc1ccco1)C(=O)c1cc2c(Cl)nc3ccc(C)cc3c2s1	i	i	i	i	i
COC(=O)c1ccc(N2CCN(c3ccccc3)CC2)c(N)c1	i	i	i	i	i
O=C(Nc1ccc(N=Nc2ccccc2)cc1)c1ccccc1Cl	i	i	i	i	i
C/C(=N/OCC(=O)Nc1ccccc1)c1cccs1	i	31.4	i	i	i
CCOc1ccc(NS(=O)(=O)c2ccc3c(c2)N(C(C)=O)CC3)cc1	i	i	-32	i	i
CCOC(=O)CSC1=NC(=O)/C(=C\c2ccc(Cl)cc2)S1	i	100	i	i	i
O=C(c1ccc2c(c1)N(Cc1ccc(Cl)cc1)C(=O)c1ccccc1S2=O)N1CCN(c2ccccc2F)CC1 (centres undefined)	i	i	i	i	i
CN(C)C(CNC(=O)c1cccc(S(=O)(=O)Nc2ccccc2Cl)c1)c1ccco1 (centres undefined)	i	i	i	i	i
CCc1cc2c(=O)n(Cc3ccco3)c(SCC(=O)N(C)C3CCS(=O)(=O)C3)nc2s1 (centres undefined)	i	i	-36	i	i
COc1cc(CNc2ccc3[nH]c(=O)[nH]c3c2)ccc1OCc1ccccc1C	i	i	-57	i	i
CC1CN(c2ccc([N+](=O)[O-])c(NCCOc3ccccc3)c2)CCN1 (centres undefined)	i	32	i	i	i
SMILES	TRHR ag	D1 ag	D1 antagonist	D1 PAM	TRHR PAM
O=C(NCCOc1ccc(F)cc1)C1CCC(=O)N(CCN2CCOCC2)C1 (centres undefined)	i	i	-53.0	i	i
Cc1cc2oc(C(=O)N(Cc3ccccc3F)C3CCS(=O)(=O)C3)c(C)c2cc1Cl (centres undefined)	i	i	i	i	i
CCCCC(CC)c1nnc(NC(=O)c2cccs2)s1 (centres undefined)	i	i	i	i	i
Cc1cc(N/N=C/c2ccccc2Cl)nc(NCc2ccccc2)n1	i	i	i	i	i
COc1ccccc1NC(=O)CSC1=Nc2ccccc2C2=NC(CC(=O)NCc3ccco3)C(=O)N12 (centres undefined)	i	i	i	i	i
COc1cccc2sc(N(CCCN(C)C)C(=O)c3ccc(S(=O)(=O)N4CCCc5ccccc54)cc3)nc12	i	39.0	i	i	i
CCOC(=O)c1[nH]c(C)c(C(=O)OC)c1C	i	i	i	i	i
